Here are results for 26 compounds from the supplement of paper PMC10037445.

“And” between values parts separate entries of the source, which are not always exact repeats. Equal entries are not always repeated. In all, about 2,900 compounds were measured (“NF-kB SEAP reporter activity, fold change vs agonist alone”: median about 0.99, highest 2% from about 2.6 on). Many of the other results were omitted from the sample, so the highest values are more common in it than they were.

Assay [1] relates to RAW-Dual. In words: NF-kB SEAP reporter activity, fold change vs agonist alone; higher = enhanced NF-kB activity. The note with it: library stock concentration (final ~1000-fold dilution): 10 mM. In short, it runs like this: (§1)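 RAW-Dual macrophages were seeded in DMEM at 50,000 cells/well in 384-well plates, given 50 nL of library stock by pin tool, and given a PRR agonist 1 h later. Plates were held at 37 °C, 5% CO2 for 20 hours, after which supernatant was read for IRF by QuantiLuc luminescence and for NF-κB by QuantiBlue absorbance at 620 nm. Reporter activity is expressed as fold change over wells that received agonist alone. A well was called cytotoxic when IncuCyte confluency fell below 70% of agonist controls in both mask sets.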

The subject of assay [2] is RAW-Dual. In words: NF-kB SEAP reporter activity, fold change vs agonist alone; cytotoxicity flag (confluency mask): cytotoxic (confluency <70% of control); higher = enhanced NF-kB activity. In short, it runs like this:
as §1

Assay [3] has as its system RAW-Dual. The assay is described as follows: NF-kB SEAP reporter activity, fold change vs agonist alone; cytotoxicity flag (confluency mask): not cytotoxic; higher = enhanced NF-kB activity. In short, it runs like this: as §1
Where [4] appears, read: cytotoxicity flag (confluency mask): cytotoxic (confluency <70% of control), agonist: Imiquimod (TLR7) […].
[5] abbreviates: cytotoxicity flag (confluency mask): cytotoxic (confluency <70% of control), agonist: MPLA (TLR4) […].
[6] abbreviates: agonist: ODN 1826 (TLR9) 0.5 ug/mL.
Where [7] appears, read: agonist: Pam2CSK4 (TLR2/6) 0.1 ug/mL.
[8] abbreviates: agonist: Pam3CSK4 (TLR2/1) 0.1 ug/mL.
Setting [9] is: cytotoxicity flag (confluency mask): not cytotoxic, agonist: Imiquimod (TLR7) […].
Setting [10] is: cytotoxicity flag (confluency mask): not cytotoxic, agonist: MPLA (TLR4) […].

For `COc1cc(N2CCC(N)CC2)ccc1Nc1ncc(Cl)c(-c2c[nH]c3ccccc23)n1`, the “NF-kB SEAP reporter activity” value in assay [1] (setting [4]) came out at 0.251; in assay [1] (setting [5]), 0.226.

As for `O=C(c1ccc(Nc2nccc(-c3cc4ccccc4s3)n2)cc1)N1CCC(N2CCCC2)CC1` (library stock concentration (final ~1000-fold dilution): 10 mM), the “NF-kB SEAP reporter activity” value in assay [2] (agonist: LPS (TLR4) 0.1 ug/mL) was 0.302 and 0.283; in assay [2] (setting [6]), 0.179 and 0.19; in assay [2] (setting [7]), 0.0736 and 0.0841; in assay [2] (setting [8]), 0.128 and 0.186.

On to `COc1cc(C(=O)N2CCC(N3CCN(C)CC3)CC2)ccc1Nc1ncc2c(n1)N(C)c1ccccc1C(=O)N2C`, for which the entries for the “NF-kB SEAP reporter activity” value in assay [1] (setting [9]) and in assay [1] (setting [10]) were 1.48 and 2.66, respectively.

As for `CCOc1cc(N2CCC(O)CC2)ccc1Nc1ncc2c(n1)N(C)c1ccccc1C(=O)N2C`, the “NF-kB SEAP reporter activity” value amounted to 1.23 in assay [1] (setting [9]) and 1.91 in assay [1] (setting [10]).

On to `COc1cc(N2CCC(N)CC2)ccc1Nc1ncc(Cl)c(-c2c[nH]c3ccccc23)n1` (library stock concentration (final ~1000-fold dilution): 10 mM), for which the “NF-kB SEAP reporter activity” value in assay [2] (agonist: LPS (TLR4) 0.1 ug/mL) amounted to 0.166; in assay [2] (setting [6]) it was 0.19; in assay [2] (setting [7]), 0.0626; in assay [2] (setting [8]), 0.118.

Consider `CCOc1cc(N2CCC(O)CC2)ccc1Nc1ncc2c(n1)N(C)c1ccccc1C(=O)N2C` (library stock concentration (final ~1000-fold dilution): 10 mM), for which the “NF-kB SEAP reporter activity” value in assay [3] (agonist: LPS (TLR4) 0.1 ug/mL) is 3.72; in assay [3] (setting [6]), 1.57; in assay [3] (setting [7]) it was 1; in assay [3] (setting [8]) it was 1.48.

As for `O=C(c1ccc(C(=O)N2CCC(N3CCCC3)CC2)c(Nc2ccccc2)c1)N1CCC(N2CCCC2)CC1` (library stock concentration (final ~1000-fold dilution): 10 mM), the “NF-kB SEAP reporter activity” value in assay [3] (agonist: LPS (TLR4) 0.1 ug/mL) came to 0.933; in assay [3] (setting [6]) it was 0.944; in assay [3] (setting [7]), 1.04; in assay [3] (setting [8]) it was 1.33.

Turning to `COc1cc(N2CCN(C)CC2)ccc1Nc1ncc2c(n1)N(C)c1ccccc1C(=O)N2`, the “NF-kB SEAP reporter activity” value in assay [1] (setting [9]) is 0.928; in assay [1] (setting [10]) it was 1.03.

Take `CCOc1cc(C(=O)N2CCC(N3CCN(C)CC3)CC2)ccc1Nc1ncc2c(n1)N(C1CCCC1)c1ccccc1C(=O)N2C`: the “NF-kB SEAP reporter activity” value in assay [1] (setting [4]) was 1.44; in assay [1] (setting [5]) it was 2.71.

As for `CCOc1cc(C(=O)N2CCC(N3CCN(C)CC3)CC2)ccc1Nc1ncc2c(n1)N(C1CCCC1)c1ccccc1C(=O)N2C` (library stock concentration (final ~1000-fold dilution): 10 mM), the “NF-kB SEAP reporter activity” value in assay [2] (agonist: LPS (TLR4) 0.1 ug/mL) is 5.49; in assay [2] (setting [6]), 1.31; in assay [2] (setting [7]), 1.36; in assay [2] (setting [8]), 3.42.

Turning to `COc1cc(C(=O)N2CCC(N3CCN(C)CC3)CC2)ccc1Nc1ncc2c(n1)N(C)c1ccccc1C(=O)N2C` (library stock concentration (final ~1000-fold dilution): 10 mM), the “NF-kB SEAP reporter activity” value is 3.59 in assay [3] (agonist: LPS (TLR4) 0.1 ug/mL), 0.264 in assay [3] (setting [6]), 1.02 in assay [3] (setting [7]) and 2.01 in assay [3] (setting [8]).

As to `COc1cc(N2CCN(C)CC2)ccc1Nc1ncc2c(n1)N(C)c1ccccc1C(=O)N2` (library stock concentration (final ~1000-fold dilution): 10 mM), the “NF-kB SEAP reporter activity” value in assay [3] (agonist: LPS (TLR4) 0.1 ug/mL) was 0.966; in assay [3] (setting [6]) it was 0.514; in assay [3] (setting [7]) it was 1.08; in assay [3] (setting [8]) it was 1.61.

For `CC1OC(=O)C(C)C1CC(O)C(C)(O)C1CCC2(O)C3=CC(=O)C4CC(O)C(O)CC4(C)C3CCC12C` (stereo not given), the “NF-kB SEAP reporter activity” value stood at 1.02 in assay [1] (setting [9]) and 1.05 in assay [1] (setting [10]).

`CC1OC(=O)C(C)C1CC(O)C(C)(O)C1CCC2(O)C3=CC(=O)C4CC(O)C(O)CC4(C)C3CCC12C` (stereo not given) (library stock concentration (final ~1000-fold dilution): 10 mM): the “NF-kB SEAP reporter activity” value amounted to 1.18 in assay [3] (agonist: LPS (TLR4) 0.1 ug/mL), 1.02 in assay [3] (setting [6]), 1.16 in assay [3] (setting [7]) and 1.23 in assay [3] (setting [8]).

In the case of `CCOc1cc(N)c([N+](=O)[O-])cc1C(=O)NC1CCN(CC2CC=CCC2)CC1.O=C(O)C(O)C(O)C(=O)O` (stereo not given), the “NF-kB SEAP reporter activity” value came out at 1.28 in assay [1] (setting [9]) and 1.03 in assay [1] (setting [10]).

Consider `CCOc1cc(N)c([N+](=O)[O-])cc1C(=O)NC1CCN(CC2CC=CCC2)CC1.O=C(O)C(O)C(O)C(=O)O` (stereo not given) (library stock concentration (final ~1000-fold dilution): 10 mM), for which the “NF-kB SEAP reporter activity” value in assay [3] (agonist: LPS (TLR4) 0.1 ug/mL) was found to be 1.38; in assay [3] (setting [6]), 0.18; in assay [3] (setting [7]), 0.898; in assay [3] (setting [8]), 0.739.

Consider `CCC(Nc1ncnc2[nH]cnc12)c1oc2ccccc2c(=O)c1-c1cccc(F)c1` (stereo not given), for which the “NF-kB SEAP reporter activity” value in assay [1] (setting [9]) turned out to be 0.582; in assay [1] (setting [10]), 0.924.

In the case of `CCC(Nc1ncnc2[nH]cnc12)c1oc2ccccc2c(=O)c1-c1cccc(F)c1` (stereo not given) (library stock concentration (final ~1000-fold dilution): 10 mM), the “NF-kB SEAP reporter activity” value is 0.907 in assay [3] (agonist: LPS (TLR4) 0.1 ug/mL), 0.718 in assay [3] (setting [6]), 0.443 in assay [3] (setting [7]) and 0.61 in assay [3] (setting [8]).

On to `O=C(Oc1cccc(F)c1OC(=O)c1cccc(O)c1)c1cccc(O)c1`, for which the entries for the “NF-kB SEAP reporter activity” value in assay [1] (setting [4]) and in assay [1] (setting [5]) were 0.964 and 1.24, respectively.

As for `O=C(Oc1cccc(F)c1OC(=O)c1cccc(O)c1)c1cccc(O)c1` (library stock concentration (final ~1000-fold dilution): 10 mM), the “NF-kB SEAP reporter activity” value in assay [2] (agonist: LPS (TLR4) 0.1 ug/mL) was 1.21; in assay [2] (setting [6]) it was 0.597; in assay [2] (setting [7]), 0.639; in assay [2] (setting [8]), 0.541.

On to `CC(C)C(NC(=O)c1ccc2ccccc2n1)C(=O)NC(CC(=O)O)C(=O)COc1c(F)cccc1F` (stereo not given), for which the “NF-kB SEAP reporter activity” value in assay [1] (setting [9]) was found to be 1.01; in assay [1] (setting [10]), 1.14.

For the compound `CC(C)C(NC(=O)c1ccc2ccccc2n1)C(=O)NC(CC(=O)O)C(=O)COc1c(F)cccc1F` (stereo not given) (library stock concentration (final ~1000-fold dilution): 10 mM), the “NF-kB SEAP reporter activity” value was 1.05 in assay [3] (agonist: LPS (TLR4) 0.1 ug/mL), 1.05 in assay [3] (setting [6]), 1.03 in assay [3] (setting [7]) and 1.26 in assay [3] (setting [8]).

For the compound `CC12CCC3C(CCC4C(C)(C(=O)O)CCCC34C)(CC1=O)C2` (stereo not given) (library stock concentration (final ~1000-fold dilution): 10 mM), the “NF-kB SEAP reporter activity” value in assay [3] (agonist: LPS (TLR4) 0.1 ug/mL) came out at 1.41; in assay [3] (setting [6]), 1.11; in assay [3] (setting [7]), 1.13; in assay [3] (setting [8]), 1.02.

Turning to `CC12CCC3C(CCC4C(C)(C(=O)O)CCCC34C)(CC1=O)C2` (stereo not given), the “NF-kB SEAP reporter activity” value was found to be 0.95 in assay [1] (setting [9]) and 1.14 in assay [1] (setting [10]).

On to `O=C1OC(=O)C2C3CCC(O3)C12` (stereo not given), for which the entries for the “NF-kB SEAP reporter activity” value in assay [1] (setting [9]) and in assay [1] (setting [10]) were 1.93 and 2.03, respectively.

On to `O=C1OC(=O)C2C3CCC(O3)C12` (stereo not given) (library stock concentration (final ~1000-fold dilution): 10 mM), for which the “NF-kB SEAP reporter activity” value in assay [3] (agonist: LPS (TLR4) 0.1 ug/mL) stood at 3.23; in assay [3] (setting [6]) it was 2; in assay [3] (setting [7]) it was 1.84; in assay [3] (setting [8]), 1.76.
